Screening data deposited in PubChem by several laboratories.
Compounds with a hit are over-represented: about 12% of the library has one in this group of screens.
Lmaj promast: Leishmania major promastigote growth inhibition | inhibition, % at 10 µM | Leishmania major promastigotes, resazurin fluorescence viability | hit rate 9% among 200,000 | AID 1063; in the data active means inhibition above about 50%;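 further: promastigotes grown with compound for 44 hours at 28 °C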
Calpain2 inh: calpain II (pig) inhibition. purified calpain II, fluorogenic peptide substrate, 30 min. inhibition, % at 16 µM. hit rate 0.37% among 220,000;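 active means inhibition above about 50%, limit read from the data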
ROMK primary: modulators of human ROMK potassium channel | B-score at 10 µM | Tet-inducible ROMK, thallium flux fluorescence; actives lie on both sides | hit rate 2% among 130,000 | P48048;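 active means signal ratio slope over the read window, or its plate-corrected B-score, at least 3 SD from the plate mean, either direction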;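 further: B-score of the F/F0 ratio slope over 7 to 12 s after thallium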
Target sequence (P48048 whole entry, looked up): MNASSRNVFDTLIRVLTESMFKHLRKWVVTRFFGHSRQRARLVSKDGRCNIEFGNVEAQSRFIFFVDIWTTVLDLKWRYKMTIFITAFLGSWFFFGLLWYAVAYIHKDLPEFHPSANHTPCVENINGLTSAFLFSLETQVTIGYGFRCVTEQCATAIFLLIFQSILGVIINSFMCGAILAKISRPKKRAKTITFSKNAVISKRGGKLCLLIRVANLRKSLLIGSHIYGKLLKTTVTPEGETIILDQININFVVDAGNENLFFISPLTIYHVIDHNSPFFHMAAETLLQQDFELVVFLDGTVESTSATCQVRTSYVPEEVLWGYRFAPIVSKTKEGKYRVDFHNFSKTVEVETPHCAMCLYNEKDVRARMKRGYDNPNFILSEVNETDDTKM
KCC2 mod: modulators of human KCC2 chloride dependent transport; Q9H2X9; KCC2 cells, thallium flux FluoZin-2 fluorescence; B-score of Tl+ flux slope (higher = more flux/activation; lower = inhibition) at 10 µM; hit rate 2.2% among 190,000; AID 1456;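 active means thallium flux slope and its plate-corrected score both differing from the plate sample mean at a set confidence after two filtering rounds, in either direction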;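 further: slope of fluorescence scaled to starting intensity during 10 to 20 s after thallium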
WT yeast gro inh: growth inhibition of WT yeast, mitochondrial fusion screen | mitochondrial fusion phenotypic screen, WT strain | inhibition, % at 10 µM | hit rate 2.1% among 190,000 | AID 1362; in the data active means inhibition above about 58%; tested in S. cerevisiae
* = called active by the depositor; . = not tested or not shown.

SMILES	Lmaj promast	Calpain2 inh	ROMK primary	KCC2 mod	WT yeast gro inh
COc1nc(Nc2ccc([N+](=O)[O-])cc2)nc(NC2CCCCC2)n1	89.0*	-39.0	-0.0794	0.00231	88.0*
COc1ccccc1Nc1nc(C2(C)CCC(=O)O2)cs1 (stereo not given)	11.7	-34.0	.	-2.49	-4.4
N#C/C(=N\Nc1ccc(F)cc1)C(=N)N1CCCCC1	77.6*	-8.2	-0.48	-1.12	11.9
CSCCC(NC(=O)c1ccc(Cl)cc1)C(=O)OCC(=O)Nc1cc(Cl)ccc1C#N (stereo not given)	53.9*	0.6	0.97	-0.182	-0.9
CC(C)N(C(=S)NC1CC2CCC1C2)c1ccccc1 (stereo not given)	15.2	-11.2	0.947	-0.159	64.6*
Cc1ccc2c(c1)N(CC(=O)NCc1ccco1)C(=O)C(C(C)C)O2 (stereo not given)	.	2.8	.	-1.49	.
CC[n+]1c(C)n(-c2ccccc2)c2ccc(C(=O)OC)cc21	-5.1	-20.6	-0.4	.	-6.1
O=C(C1CCN(C2CCN(C/C=C/c3ccccc3)CC2)CC1)N1CCOCC1	59.4*	-2.3	-0.652	.	-3.8
CCN(CC)C(=O)CSc1nc2c(sc(=S)n2CC)c(=O)n1-c1ccccc1	59.5*	-30.1	0.468	-0.956	-0.9
COc1ccc(-c2nnc(-c3ccc(N)cc3)o2)cc1	99.5*	-411.6	0.832	-0.0104	20.5
O=C(NCCCCCCNC(=O)c1cccs1)c1cccs1	0.8	16.4	1.38	-0.00425	5.3
CCSC1=C(C#N)C(c2ccc(Cl)cc2)C2=C(CCCC2=O)N1 (stereo not given)	94.5*	-80.7	0.634	-3.22	6.1
O=S(=O)(NCC(c1cccnc1)N1CCN(c2ccccc2)CC1)c1cccs1 (stereo not given)	89.5*	-22.1	0.163	.	20.2
COc1cc(OC)cc(C(=O)NC(=S)NCCc2ccccc2)c1	13.5	21.4	.	.	-3.0
Cn1cc(/C=C2\SC(=S)N(NC(=O)c3cccc(Cl)c3)C2=O)c2ccccc21	.	-27.6	.	-3.04	.
O=C(O)CONC(=O)c1cc(OCC(F)(F)F)ccc1OCC(F)(F)F	-5.2	-1.7	.	0.131	-2.6
O=C(NCC(c1cccnc1)N1CCN(c2ccccc2F)CC1)c1ccccc1 (stereo not given)	83.5*	-7.6	.	-0.641	1.5
COc1cc2c(cc1OC)C(c1cccs1)N(C(=O)c1cccnc1)CC2 (stereo not given)	0.1	-31.3	1.51	-0.0212	-4.9
Cc1ccc(Nc2nc(C)c(CCC(C)C)c(=O)[nH]2)cc1	19.9	4.3	0.0402	.	-20.6
CCOC(=O)c1c(C)c(C)n(Cc2cccc(OC)c2OC)c1C	12.0	16.9	1.05	-1.25	10.9
CCOC(=O)c1ccc(Oc2nc(N(C)C)nc(N3CCOCC3)n2)cc1	6.6	3.4	-0.168	-0.459	0.0
Fc1ccc(C2C3=C(Nc4ncnn42)c2ccccc2OC3c2ccncc2)cc1 (stereo not given)	17.6	-60.8	-0.152	.	-8.2
CN1CCN(C(=O)CC2C(=O)NCCN2Cc2ccc(-c3ccccc3)cc2)CC1 (stereo not given)	-6.2	-12.3	.	0.314	-3.1
Cc1cccc(C)c1NC(=O)CN1C(=O)S/C(=C\c2cccn2-c2cccc(C(=O)O)c2)C1=O	-12.5	-26.9	.	.	-17.5
O=C(N/N=C1\CCCc2ccccc21)c1ccccc1Cl	88.2*	-15.4	-0.44	-0.331	-12.3
SMILES	Lmaj promast	Calpain2 inh	ROMK primary	KCC2 mod	WT yeast gro inh
CCOc1cccc2cc(-c3csc(NC(=O)CCC(=O)NCCCN4CCC(C)CC4)n3)c(=O)oc12	62.0*	-117.9	-2.81	-0.65	5.3
CCOc1ccccc1COC(=O)c1cccc(-n2cnnn2)c1	5.5	-0.9	-0.763	-0.00931	1.3
CCC(C)c1ccccc1NC(=O)COC(=O)c1ccc2[nH]c3c(c2c1)CCCC3 (stereo not given)	34.8	14.4	0.502	0.133	62.2*
COc1cc(CN(C)CCc2ccccc2)ccc1OCc1ccccc1	96.0*	-17.1	-0.551	.	-4.3
COc1ccc(N(CC(=O)Nc2ccc3c(c2)OCO3)S(=O)(=O)c2ccccc2)c(OC)c1	71.0*	-13.3	-1.11	.	9.3
CCC(C)c1ccc(NC(=S)NC(C)C2CCCO2)cc1 (stereo not given)	4.4	16.0	-1.77	0.7	66.1*
C=C(C)CCOC(=O)C(CC(=O)O)NCc1ccco1 (stereo not given)	.	20.5	.	0.382	.
Cc1nn(Cc2ccc(Cl)cc2)c(C)c1NC(=O)CSc1n[nH]c(C)c1[N+](=O)[O-]	-8.0	3.4	-1.03	0.4	-2.3
CC(=O)c1cccc(NC(=O)N2CCC(NC(=O)C34CC5CC(CC(C5)C3)C4)CC2)c1	55.4*	-10.3	.	-1.35	-13.4
COC(=O)C(CCSC)NC(=O)C(NC(=O)C1CCC(C)CC1)C(C)C (stereo not given)	68.6*	-6.8	.	.	-31.1
